The text below walks through data of PubChem BioAssay.

Assay [1] can be described thus: small molecules captured by biotinylated probe aFSTL3 – biochemical, small-molecule microarray, fluorescence 635/667, stem cell growth factor project, primary screen (AID 1064).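 Also: measures binding of the biotinylated anti-FSTL3 antibody to printed compounds.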 The settings on record: higher = more signal.
Assay [2] can be described thus: binders from COS7 lysate, DM2A8 probe, primary screen, torsin A project, cell lysate, small-molecule microarray, fluorescence 635/667 (AID 1065). To be noted: higher = more signal, COS7 lysate expressing mutant human TOR1A.
A short description of assay [3]: small molecules captured by biotinylated probe aFGF2 – biochemical, small-molecule microarray, fluorescence 635/667, stem cell growth factor project, primary screen (AID 1067).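 Also: measures binding of biotinylated aFGF2 protein to printed compounds on slides; z-score merges feature fluorescence and signal-to-noise across triplicate slides.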 The settings on record: higher = more signal.
A short description of assay [4]: small molecules captured by biotinylated probe aFGF10 – biochemical, small-molecule microarray, fluorescence 635/667, stem cell growth factor project, primary screen (AID 1071).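 Also: score merges 667 nm spot intensity and signal to noise from triplicate slides.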 The settings on record: higher = more signal.
Assay [5] has as its target Neurogenic locus notch homolog protein 2 (Homo sapiens) (UniProt Q04721). The assay is described as follows: small molecules binding Notch2 protein – biochemical, small-molecule microarray, 635 nm fluorescence, stem cell growth factors, primary screen (AID 1073). To be noted: higher = more signal.
The target in assay [6] is Pro-neuregulin-1, membrane-bound isoform (Homo sapiens) (UniProt Q02297). The assay is described as follows: small molecules binding neuregulin-1 protein – biochemical, small-molecule microarray, fluorescence 635/667, psychiatric disease protein project, primary screen (AID 1075).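 Also: score combines 667 nm spot fluorescence with signal to noise.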 The settings on record: NRG1 binding, 635 nm fluorescence, higher = more signal.
Assay [7] concerns Neuregulin-1 EGF-like domain. The assay is described as follows: small molecules binding NRG1 EGF domain – biochemical, small-molecule microarray, 635 nm fluorescence, primary screen (AID 1081).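 Also: binding of the protein to compounds printed on small-molecule microarray slides.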 The settings on record: higher = more signal.
The nature of assay [8]: FRG1 expression reporter modulators in myotubes – cell-based, C2C12 myotubes, firefly/Renilla luciferase, luminescence, FRG1 inhibition for FSHD, primary screen (AID 1084). The settings on record: FRG1 promoter luciferase, higher = more signal, called active from +8 up or from −8 down.
A short description of assay [9]: small molecules captured by biotinylated probe aFST – biochemical, small-molecule microarray, fluorescence 635/667, stem cell growth factor project, primary screen (AID 1086).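 Also: score merges 667 nm fluorescence with signal-to-noise of each printed compound spot.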 The settings on record: higher = more signal.
Assay [10] is described as follows: binders of probe aHhip on microarray, primary screen, stem cell growth factor project, biochemical, small-molecule microarray, fluorescence 635/667 (AID 1087).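 Also: score merges spot fluorescence at 667nm with spot signal to noise ratio.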 To be noted: higher = more signal.

The source made the active and inactive calls.

Neurogenic locus notch homolog protein 2 (Homo sapiens), sequence (Q04721 whole entry, looked up, canonical isoform): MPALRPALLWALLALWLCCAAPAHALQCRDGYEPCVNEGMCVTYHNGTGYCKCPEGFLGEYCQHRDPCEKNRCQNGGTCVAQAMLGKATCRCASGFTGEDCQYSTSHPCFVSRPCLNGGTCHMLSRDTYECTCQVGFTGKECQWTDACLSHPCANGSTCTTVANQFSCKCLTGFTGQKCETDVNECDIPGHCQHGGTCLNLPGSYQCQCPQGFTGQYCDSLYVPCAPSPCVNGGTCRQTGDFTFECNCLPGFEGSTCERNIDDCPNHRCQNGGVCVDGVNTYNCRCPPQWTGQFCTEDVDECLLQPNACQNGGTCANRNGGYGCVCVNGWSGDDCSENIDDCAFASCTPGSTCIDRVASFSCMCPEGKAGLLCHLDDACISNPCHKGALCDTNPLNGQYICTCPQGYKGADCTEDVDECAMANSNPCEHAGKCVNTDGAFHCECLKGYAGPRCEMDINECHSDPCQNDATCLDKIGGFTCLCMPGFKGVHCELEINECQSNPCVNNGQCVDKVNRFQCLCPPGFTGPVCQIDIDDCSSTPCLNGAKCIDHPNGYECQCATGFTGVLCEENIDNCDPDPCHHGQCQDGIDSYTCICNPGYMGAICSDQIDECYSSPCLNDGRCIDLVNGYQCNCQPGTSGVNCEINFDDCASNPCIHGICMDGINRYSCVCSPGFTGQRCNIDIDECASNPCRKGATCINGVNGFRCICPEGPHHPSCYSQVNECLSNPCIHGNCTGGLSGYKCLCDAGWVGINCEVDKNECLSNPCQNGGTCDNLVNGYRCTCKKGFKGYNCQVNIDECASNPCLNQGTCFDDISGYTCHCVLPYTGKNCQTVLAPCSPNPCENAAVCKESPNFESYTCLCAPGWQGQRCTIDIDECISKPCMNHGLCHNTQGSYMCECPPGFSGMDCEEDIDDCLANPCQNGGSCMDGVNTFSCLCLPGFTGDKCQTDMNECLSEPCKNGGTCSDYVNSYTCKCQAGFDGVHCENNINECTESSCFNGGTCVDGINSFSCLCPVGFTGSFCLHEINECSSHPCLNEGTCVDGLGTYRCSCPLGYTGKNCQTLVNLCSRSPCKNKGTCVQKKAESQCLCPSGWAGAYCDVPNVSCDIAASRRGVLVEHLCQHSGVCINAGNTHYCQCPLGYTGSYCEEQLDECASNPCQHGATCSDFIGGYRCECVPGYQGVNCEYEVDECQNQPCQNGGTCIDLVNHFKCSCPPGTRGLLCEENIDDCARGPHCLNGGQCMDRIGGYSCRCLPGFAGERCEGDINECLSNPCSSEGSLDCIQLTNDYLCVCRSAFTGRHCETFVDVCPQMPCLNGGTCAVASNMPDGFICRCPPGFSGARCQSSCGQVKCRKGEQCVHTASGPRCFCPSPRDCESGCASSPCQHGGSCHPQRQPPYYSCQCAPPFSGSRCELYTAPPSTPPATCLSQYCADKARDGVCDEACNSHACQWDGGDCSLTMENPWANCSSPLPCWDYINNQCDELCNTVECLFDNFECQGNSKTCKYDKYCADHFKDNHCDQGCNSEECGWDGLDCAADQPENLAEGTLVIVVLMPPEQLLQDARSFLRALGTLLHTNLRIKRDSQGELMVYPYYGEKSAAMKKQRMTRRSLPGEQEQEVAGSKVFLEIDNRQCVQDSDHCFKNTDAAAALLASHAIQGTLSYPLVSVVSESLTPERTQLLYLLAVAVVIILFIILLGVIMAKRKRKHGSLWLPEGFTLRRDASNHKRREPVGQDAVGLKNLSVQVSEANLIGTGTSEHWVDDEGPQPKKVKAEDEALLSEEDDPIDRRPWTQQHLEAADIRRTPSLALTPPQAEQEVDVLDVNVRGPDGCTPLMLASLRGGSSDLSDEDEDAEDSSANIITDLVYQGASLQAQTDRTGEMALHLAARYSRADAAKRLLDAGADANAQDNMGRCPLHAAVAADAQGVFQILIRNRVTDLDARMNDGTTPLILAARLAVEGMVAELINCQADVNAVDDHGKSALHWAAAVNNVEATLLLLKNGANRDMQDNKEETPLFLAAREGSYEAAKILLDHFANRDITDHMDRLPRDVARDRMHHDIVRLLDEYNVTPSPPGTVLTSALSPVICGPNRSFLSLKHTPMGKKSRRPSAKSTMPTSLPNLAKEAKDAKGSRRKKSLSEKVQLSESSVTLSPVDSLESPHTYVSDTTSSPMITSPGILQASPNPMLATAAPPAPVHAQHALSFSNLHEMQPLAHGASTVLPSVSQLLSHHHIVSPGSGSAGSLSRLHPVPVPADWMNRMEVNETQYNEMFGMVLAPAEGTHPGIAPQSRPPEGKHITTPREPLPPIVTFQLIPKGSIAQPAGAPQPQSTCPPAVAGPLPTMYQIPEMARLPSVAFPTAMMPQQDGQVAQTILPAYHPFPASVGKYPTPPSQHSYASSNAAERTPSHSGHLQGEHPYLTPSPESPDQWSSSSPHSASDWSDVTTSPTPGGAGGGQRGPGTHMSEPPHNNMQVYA
Pro-neuregulin-1, membrane-bound isoform (Homo sapiens), sequence (Q02297 whole entry, looked up, the tested form may be a part, canonical isoform): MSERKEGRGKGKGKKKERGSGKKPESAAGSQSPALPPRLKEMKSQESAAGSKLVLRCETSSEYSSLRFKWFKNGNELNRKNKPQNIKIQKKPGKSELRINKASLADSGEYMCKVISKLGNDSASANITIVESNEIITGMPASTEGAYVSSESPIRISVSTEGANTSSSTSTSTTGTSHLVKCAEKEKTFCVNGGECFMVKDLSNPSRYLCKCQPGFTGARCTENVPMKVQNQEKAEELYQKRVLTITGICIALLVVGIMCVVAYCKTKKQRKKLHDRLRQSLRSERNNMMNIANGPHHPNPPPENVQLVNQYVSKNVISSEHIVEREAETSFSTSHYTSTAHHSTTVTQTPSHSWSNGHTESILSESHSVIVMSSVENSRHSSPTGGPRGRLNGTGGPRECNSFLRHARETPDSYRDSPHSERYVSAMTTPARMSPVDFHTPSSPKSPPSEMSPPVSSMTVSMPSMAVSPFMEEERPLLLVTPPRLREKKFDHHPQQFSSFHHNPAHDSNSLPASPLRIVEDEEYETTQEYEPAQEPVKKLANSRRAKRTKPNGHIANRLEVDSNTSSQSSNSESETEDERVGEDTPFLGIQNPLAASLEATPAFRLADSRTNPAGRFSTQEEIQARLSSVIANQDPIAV

For the compound `Cc1ccccc1C(O)C1C=CC2C(=O)N(Cc3ccccc3)C(=O)C2N1n1cnnc1` (stereo not given), the composite z-score was -0.281 in assay [1]; 0.34 in assay [2]; -0.0085 in assay [3]; 0.304 in [4]; 1.02 in [5]; 1.03 in assay [6]. The composite z-score in [7] turned out to be 0.92; in assay [9], 0.475; in assay [10], 0.0053. For the same compound, the z-score in [8] is 0.253 (inactive).

In the case of `Cc1ccc(-c2cccc(=O)o2)cc1`, the composite z-score was 0.139 in [1]; -0.549 in assay [2]; -0.0973 in assay [3]; -0.304 in [4]; -0.351 in assay [5]; -0.411 in [6]. Further, the composite z-score was -0.596 in assay [7], 0.121 in assay [9] and -0.353 in assay [10]. In addition, in [8], the z-score was 5.3 (inactive).

For the compound `O=C1C2C=CC(C(O)c3ccccn3)N(Nc3ccccc3)C2C(=O)N1c1ccccc1` (stereo not given), the composite z-score was -0.205 in assay [1]; -1.39 in assay [2]; -0.105 in assay [3]; 0.356 in [4]; 0.177 in assay [5]; 1.65 in [6]. Besides, the composite z-score in [7] was 1.03; in [9] it was 0.338; in [10], -0.0003. Besides, the z-score in [8] was 1.29 (inactive).

Turning to `CCCCC(O)C1C=CC2C(=O)N(Cc3ccccc3)C(=O)C2N1n1cnnc1` (stereo not given), the composite z-score in assay [1] is -0.246; in [2], 0.095; in assay [3], 0.0311; in assay [4], 0.22; in [5], 0.225; in assay [6] it was 1.1. Moreover, the composite z-score in assay [7] came to 1.08; in assay [9] it was 0.437; in [10], 0.312. The z-score in assay [8] was 0.2 (inactive).

`CCOC(=O)C1=CC[C@@H](c2ccc(N(CC)CC)cc2)N(S(=O)(=O)c2ccc(C)cc2)[C@H]1c1ccc([N+](=O)[O-])cc1`: the composite z-score in assay [1] was 0.709; in assay [2], -0.346; in assay [3] it was -0.0336; in assay [4], -0.865; in [5], -0.398; in assay [6], 0.722. Besides, the composite z-score in assay [7] is 0.722; in assay [9], 0.0676; in [10], -0.0237. For the same compound, the z-score in assay [8] is -0.162 (inactive).

Consider `COCCOC(=O)N1C(=O)[C@@]2(c3cc(C#CCCO)ccc31)[C@H](c1ccc(OCCO)cc1)N1[C@H](c3ccccc3)[C@H](c3ccccc3)OC(=O)[C@H]1[C@@H]2C(=O)N1CCc2cc(OC)c(OC)cc2C1`, for which the composite z-score was -0.392 in assay [1]; 0.444 in [2]; -0.0732 in assay [3]; 0.375 in assay [4]; 0.921 in [5]; 0.635 in [6]. Moreover, the composite z-score in [7] is 1.25; in [9], 0.159; in assay [10], -0.0618. The z-score in assay [8] was -0.355 (inactive).

As for `CCOC(=O)C[C@H]1[C@H](OC(=O)c2ccc(C(=O)c3ccccc3)cc2)[C@@H](NC(=O)C2CCCCC2)c2cc(OCCCO)ccc2N1C(=O)Cc1ccc(OC)cc1`, the composite z-score in [1] came out at 0.644; in [2], 0.673; in assay [3], 0.0007; in [4], 0.348; in [5] it was 0.376; in assay [6], 0.556. For the same compound, the composite z-score in assay [7] was determined as 0.207; in assay [9], 0.757; in [10], 0.295. For the same compound, the z-score in assay [8] was -1.01 (inactive).

For the compound `CCOC(=O)C1=CC[C@@H](c2cccc(Br)c2)N(S(=O)(=O)c2ccc(C)cc2)[C@H]1c1ccc([N+](=O)[O-])cc1`, the composite z-score in [1] is -0.508; in [2], 2.18; in assay [3] it was -0.0535; in assay [4], 0.928; in [5] it was 1.52; in [6], 0.674. Also, the composite z-score in [7] was 1.11; in [9], 0.339; in assay [10], 0.305. For the same compound, in assay [8], the z-score was -1.74 (inactive).

`O=C(NCc1ccccc1)[C@]1(Cc2ccccc2)N=C(c2ccc(OCCCO)cc2)O[C@@H]1c1ccccc1`: the composite z-score was 0.78 in [1]; -0.136 in assay [2]; -0.0499 in assay [3]; 0.885 in [4]; 1.46 in assay [5]; 1.31 in assay [6]. The composite z-score in assay [7] worked out at 0.93; in assay [9], 0.662; in assay [10] it was 0.0024. In addition, the z-score in assay [8] is -2.57 (inactive).

On to `Cc1ccc(S[C@]2(C(=O)O)CC(=O)N(Cc3ccccc3C(F)(F)F)[C@@H]2c2ccc(CO)cc2)cc1`, for which the composite z-score in assay [1] was 0.405; in assay [2] it was -0.138; in assay [3], -0.172; in assay [4], -0.338; in assay [5] it was -1.11; in assay [6] it was -0.343. Besides, the composite z-score was 0.508 in assay [7], -0.49 in assay [9] and -0.374 in assay [10]. The z-score in [8] is -0.383 (inactive).

As for `Cc1ccc(S[C@]2(C(=O)O)CC(=O)N(C3CCCCC3)[C@@H]2c2ccc(CO)cc2)cc1`, the composite z-score was -0.27 in assay [1]; 0.333 in assay [2]; -0.0943 in assay [3]; -0.315 in assay [4]; 0.555 in [5]; 1.36 in assay [6]. Further, the composite z-score in [7] was 0.962; in [9] it was 0.157; in [10], 0.0496. Moreover, the z-score in assay [8] is -1.02 (inactive).

Turning to `C[N+](C)(C)CCCCCCNC(=O)[C@@H]1C[C@@H]2C(=O)NCC(=O)N2[C@@H]1c1ccc(O)cc1`, the composite z-score is -0.416 in [1]; 1.27 in assay [2]; -0.116 in assay [3]; 0.391 in assay [4]; -0.149 in [5]; 1.51 in assay [6]. For the same compound, the composite z-score in [7] is 1.43; in assay [9], 0.0022; in assay [10], -0.0088. Also, the z-score in [8] was 2.8 (inactive).

As to `CC(C)CCC[C@@H](C)[C@H]1CC[C@@]2(C)C3=C(CC[C@]12C)[C@@]1(C)CC[C@H](OC(=O)C(C)(C)C)C(C)(C)C1CC3` (stereo not given in full), the composite z-score was -0.441 in [1]; 0.39 in assay [2]; -0.0609 in assay [3]; 0.298 in assay [4]; 0.575 in [5]; -0.036 in assay [6]. Further, the composite z-score is 0.307 in assay [7], 0.0166 in assay [9] and -0.0296 in assay [10]. In assay [8], the z-score is -0.987 (inactive).

With `COc1cc2c(cc1OC)CN(C(=O)[C@@H]1[C@H]3C(=O)O[C@H](c4ccccc4)[C@H](c4ccccc4)N3[C@H](c3ccc(O)cc3)[C@@]13C(=O)Nc1ccc(C#CCNC(N)=O)cc13)CC2`, the composite z-score in [1] was -0.133; in assay [2], -0.121; in assay [3], -0.0616; in assay [4] it was 0.411; in [5], 0.578; in assay [6] it was 0.559. Moreover, the results for the composite z-score in [7], in assay [9] and in assay [10] were 0.544, 0.75 and -0.0994, respectively. In assay [8], the z-score is 0.238 (inactive).

Consider `[N-]=[N+]=Nc1ccccc1[C@@H]1OC(c2ccc(OCCCO)cc2)=N[C@]1(CCS(=O)(=O)c1ccccc1)C(=O)NCc1ccccc1`, for which the composite z-score in assay [1] is 0.207; in assay [2] it was 0.599; in [3], 0.294; in assay [4], 0.655; in assay [5], 1.52; in [6], 1.9. Moreover, the composite z-score in assay [7] is 1.1; in assay [9], 1.8; in assay [10] it was -0.196. Besides, the z-score in assay [8] was 0.271 (inactive).

On to `COCCOC(=O)N1C(=O)[C@@]2(c3ccccc31)[C@H](c1ccccc1OCCO)N1[C@H](c3ccccc3)[C@H](c3ccccc3)OC(=O)[C@H]1[C@@H]2C(=O)N1CCc2cc(OC)c(OC)cc2C1`, for which the composite z-score in assay [1] stood at 0.184; in assay [2], 0.124; in assay [3], 0.071; in assay [4], 0.336; in assay [5] it was 0.403; in assay [6], 0.982. For the same compound, the composite z-score worked out at 1.25 in assay [7], 0.356 in [9] and 0.28 in assay [10]. For the same compound, the z-score in [8] was -1.61 (inactive).
